The text below walks through data of PubChem BioAssay AID2061319 (National Center for Advancing Translational Sciences (NCATS), 2025).

Results filed as inconclusive are left out. Activity calls are given as the source filed them. The call rests on the fitted dose curve; in most records, active means well fitted inhibition curve with a large enough effect; inconclusive means small, poorly fitted or top-dose-only effect; inactive means flat fitted curve, though single readings scatter. Square brackets hold non-standard residues; d marks the D form. Peptide text beside a SMILES is read from it. * marks the point of attachment. Dolaproine = CO[C@@H]([C@@H]1CCCN1)[C@@H](C)C(=O)O; Dil = CC[C@H](C)[C@H](NC)[C@@H](CC(=O)O)OC; X1 = C[C@@H](N*)[C@@H](O)c1ccccc1; NMeV = CN[C@H](C(=O)O)C(C)C

The nature of the test: Identification of antibody-drug conjugate (ADC) payloads which are substrates of ATP-binding cassette drug efflux transporters: ABCG2-H460-MX20 cell line with Ko143. Conditions: H460-MX20 (ABCG2) + Ko143, CellTiter-Glo viability, 48 h; series mostly up to 28.7 µM; activity change, negative = cytotoxicity: at the top concentration. An excerpt:
Antibody-drug conjugates (ADCs) feature an antibody recognizing a specific protein joined to a potent toxic payload. Numerous antibody-drug conjugates have received FDA approval; however, clinical resistance arises. Resistance mechanisms include decreased expression or mutation of the antibody target, impaired payload release, or increased expression of ATP-binding cassette (ABC) efflux transporters associated with multidrug resistance. We therefore sought to characterize the interaction of ABC multidrug transporters with ADC payloads. We performed a high-throughput screen with 27 common ADC payloads using cells lines expressing ABC transporters P-glycoprotein (P-gp, encoded by ABCB1) or ABCG2 (encoded by ABCG2). Confirmatory assays were also performed using cells transfected to express P-gp, ABCG2, or MRP1 (encoded by ABCC1). Several commonly used ADC payloads were substrates of P-gp, including calicheamicin gamma1, monomethyl auristatin E, DM1, and DM4. All the pyrrolobenzodiazepines tested - SJG136, SGD-1882, SG2057, and SG3199 - were substrates of P-gp, ABCG2, and MRP1. […] These findings highlight the risk of transporter-mediated resistance with certain ADC payloads and underscore the importance of selecting payloads that evade ABC transporter recognition in future ADC development.
HEK-293 cells were transfected with empty vector (pcDNA) or vector containing the human ABCB1 (MDR-19), ABCG2 (R-5), or ABCC1 gene (MRP1) and were maintained in EMEM with 2 mg/mL G418 added to maintain transporter expression. The HeLa derivative KB-3-1 and the P-gp overexpressing KB-8-5-11 subline were maintained in DMEM; KB-8-5-11 additionally received 100 ng/mL colchicine. H460 parental cells were obtained from the Division of Cancer Treatment and Diagnosis Tumor Repository, National Cancer Institute at Frederick, MD and were cultured in RPMI. The ABCG2 expressing subline H460 MX20 was generated by selecting H460 cells in 20 nM mitoxantrone. Media in all cases was supplemented with 10% FBS and 1% penicillin-streptomycin. We explored 27 common ADC payloads, in two orthogonal, paired cell line sets-a drug selected and transfected set for each transporter--to identify substrates of the ABC transporters P-gp and ABCG2. Compounds were sourced from Levena Biopharma (San Diego, CA), Selleck Chem (Houston, TX), ChemieTek (Indianapolis, IN), or Microsource Discovery Systems (Gaylordsville, CT). Screening was performed as previously described. Briefly, cells were plated at a density of 500 cells/well in 1536 well plates with compounds added using a 1536-head pin tool (Kalypsys, San Diego CA). Cells were incubated with cytotoxic drugs and processed with CellTiter Glo reagent (Promega, Madison, WI) to determine viability after 48 hours. P-gp substrates were identified by comparing compound activity between paired sets of low-expressing (sensitive) and over-expressing (resistant) cell lines.
Background: ATP-based viability assays read luminescence as a measure of living cells.
Turning to `COc1cc2cc(C(=O)N3C[C@@H](CCl)c4c3cc(O)c3ccccc43)[nH]c2c(OC)c1OC`, the Potency is 1.9 nM (active). Consider `CC[C@H](C)[C@@H]([C@@H](CC(=O)N1CCC[C@H]1[C@H](OC)[C@@H](C)C(=O)N[C@H](C)[C@@H](O)c1ccccc1)OC)N(C)C(=O)[C@@H](NC(=O)[C@H](C(C)C)N(C)C)C(C)C`, for which the Potency was 6710 nM (active). For `CC[C@H](C)[C@@H]([C@@H](CC(=O)N1CCC[C@H]1[C@H](OC)[C@@H](C)C(=O)N[C@H](C)[C@@H](O)c1ccccc1)OC)N(C)C(=O)[C@@H](NC(=O)[C@@H](NC)C(C)C)C(C)C` (H-[NMeV]V[Dil][Dolaproine]-X1), the “activity change, negative = cytotoxicity” value was -30.4% (inactive). In the case of `CC[C@@]1(O)C(=O)OCc2c1cc1n(c2=O)Cc2cc3ccccc3nc2-1`, the Potency is 238 nM (active).

Consider `CC[C@H](C)[C@@H]1NC(=O)CNC(=O)[C@H]2Cc3c([nH]c4cc(O)ccc34)S(=O)C[C@H](NC(=O)CNC1=O)C(=O)N[C@@H](CC(N)=O)C(=O)N1C[C@H](O)C[C@H]1C(=O)N[C@@H]([C@@H](C)[C@@H](O)CO)C(=O)N2` (stereo partly drawn), for which the Potency was 533 nM (active). Turning to `CC[C@H](C)[C@H](NC(=O)[C@H]1CCCCN1C)C(=O)N(C)[C@H](C[C@@H](OC(C)=O)c1nc(C(=O)N[C@@H](Cc2ccccc2)C[C@H](C)C(=O)O)cs1)C(C)C`, the “activity change, negative = cytotoxicity” value is -26% (inactive). On the same count and under the same terms, the result for `CC[C@H](C)[C@H](NC(=O)[C@H]1CCCCN1C)C(=O)N(C)[C@H](C[C@@H](OC(C)=O)c1nc(C(=O)O)cs1)C(C)C` reads -27.7% (inactive). Consider `COc1cccc2c1C(=O)c1c(O)c3c(c(O)c1C2=O)C[C@@](O)(C(=O)CO)CC3OC1CC(N2CCOC(OC)C2)C(O)C(C)O1` (stereo partly drawn), for which the Potency was 9.5 nM (active).
